Columns and labels:
Assay in all cases: log2 ratio of Biotin-Ahx-Ub-VS probe labelling (fragment/DMSO); higher = less target engagement (more negative = stronger competition), active = hit call of the paper (q ≤ 0.05, log2 ratio ≤ -1)
Conditions in all cases: compound concentration: 200 uM; treatment time: 3 h
USP16 = USP16 (UniProt Q9Y5T5)
Method in brief: (§1)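 Labelled DUBs were enriched with NeutrAvidin, digested with LysC and trypsin, and run by diaPASEF LC-MS/MS. The labelling used Biotin-Ahx-Ub-VS at 0.5 µM final for 1 h on HEK293T lysate (495 µg per sample) previously treated in triplicate with fragment at 200 µM or vehicle for 3 h. Values are average log2 fragment/vehicle ratios by unpaired t-test on global-median-normalised Spectronaut quantities of proteins with ≥2 unique peptides.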

USP19 = biological target: T1, USP19 (UniProt O94966)
T1 sequence (whole entry): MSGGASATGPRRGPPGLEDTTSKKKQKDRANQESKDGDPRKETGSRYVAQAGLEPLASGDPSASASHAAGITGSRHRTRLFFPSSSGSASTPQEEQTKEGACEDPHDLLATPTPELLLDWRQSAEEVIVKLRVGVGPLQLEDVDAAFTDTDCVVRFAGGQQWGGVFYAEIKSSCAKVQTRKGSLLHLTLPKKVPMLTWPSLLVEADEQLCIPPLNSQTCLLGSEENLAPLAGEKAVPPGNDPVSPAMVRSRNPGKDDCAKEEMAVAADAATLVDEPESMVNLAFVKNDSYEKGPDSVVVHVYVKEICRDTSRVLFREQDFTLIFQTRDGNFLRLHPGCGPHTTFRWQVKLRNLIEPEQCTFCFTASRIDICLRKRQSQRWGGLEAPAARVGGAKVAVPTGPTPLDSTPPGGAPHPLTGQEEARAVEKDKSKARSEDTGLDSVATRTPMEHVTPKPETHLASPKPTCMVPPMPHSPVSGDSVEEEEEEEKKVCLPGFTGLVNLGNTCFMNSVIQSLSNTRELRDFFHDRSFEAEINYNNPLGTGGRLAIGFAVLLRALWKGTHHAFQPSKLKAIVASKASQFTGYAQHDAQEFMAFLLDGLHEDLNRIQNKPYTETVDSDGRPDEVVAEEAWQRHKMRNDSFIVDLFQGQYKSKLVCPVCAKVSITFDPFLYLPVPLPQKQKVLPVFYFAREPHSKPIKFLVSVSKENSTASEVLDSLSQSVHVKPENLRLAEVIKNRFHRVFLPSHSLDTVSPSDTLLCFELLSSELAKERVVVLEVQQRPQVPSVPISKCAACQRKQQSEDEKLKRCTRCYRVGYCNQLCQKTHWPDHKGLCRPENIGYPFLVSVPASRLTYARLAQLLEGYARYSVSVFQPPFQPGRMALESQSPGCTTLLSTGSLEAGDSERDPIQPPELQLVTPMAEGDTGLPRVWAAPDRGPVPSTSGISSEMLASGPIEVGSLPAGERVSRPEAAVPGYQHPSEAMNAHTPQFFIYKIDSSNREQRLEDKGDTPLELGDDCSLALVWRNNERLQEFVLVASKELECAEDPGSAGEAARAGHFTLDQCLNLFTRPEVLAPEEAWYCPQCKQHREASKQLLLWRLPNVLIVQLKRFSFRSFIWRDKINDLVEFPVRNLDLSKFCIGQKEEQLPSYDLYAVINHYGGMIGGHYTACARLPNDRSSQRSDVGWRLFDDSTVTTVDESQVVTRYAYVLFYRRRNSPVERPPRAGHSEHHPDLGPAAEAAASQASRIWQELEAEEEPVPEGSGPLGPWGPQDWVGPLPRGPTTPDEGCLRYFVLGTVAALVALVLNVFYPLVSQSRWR
Method in brief: as §1

USP24 = USP24 (UniProt Q9UPU5)
Sequence of USP24 (Q9UPU5 whole entry): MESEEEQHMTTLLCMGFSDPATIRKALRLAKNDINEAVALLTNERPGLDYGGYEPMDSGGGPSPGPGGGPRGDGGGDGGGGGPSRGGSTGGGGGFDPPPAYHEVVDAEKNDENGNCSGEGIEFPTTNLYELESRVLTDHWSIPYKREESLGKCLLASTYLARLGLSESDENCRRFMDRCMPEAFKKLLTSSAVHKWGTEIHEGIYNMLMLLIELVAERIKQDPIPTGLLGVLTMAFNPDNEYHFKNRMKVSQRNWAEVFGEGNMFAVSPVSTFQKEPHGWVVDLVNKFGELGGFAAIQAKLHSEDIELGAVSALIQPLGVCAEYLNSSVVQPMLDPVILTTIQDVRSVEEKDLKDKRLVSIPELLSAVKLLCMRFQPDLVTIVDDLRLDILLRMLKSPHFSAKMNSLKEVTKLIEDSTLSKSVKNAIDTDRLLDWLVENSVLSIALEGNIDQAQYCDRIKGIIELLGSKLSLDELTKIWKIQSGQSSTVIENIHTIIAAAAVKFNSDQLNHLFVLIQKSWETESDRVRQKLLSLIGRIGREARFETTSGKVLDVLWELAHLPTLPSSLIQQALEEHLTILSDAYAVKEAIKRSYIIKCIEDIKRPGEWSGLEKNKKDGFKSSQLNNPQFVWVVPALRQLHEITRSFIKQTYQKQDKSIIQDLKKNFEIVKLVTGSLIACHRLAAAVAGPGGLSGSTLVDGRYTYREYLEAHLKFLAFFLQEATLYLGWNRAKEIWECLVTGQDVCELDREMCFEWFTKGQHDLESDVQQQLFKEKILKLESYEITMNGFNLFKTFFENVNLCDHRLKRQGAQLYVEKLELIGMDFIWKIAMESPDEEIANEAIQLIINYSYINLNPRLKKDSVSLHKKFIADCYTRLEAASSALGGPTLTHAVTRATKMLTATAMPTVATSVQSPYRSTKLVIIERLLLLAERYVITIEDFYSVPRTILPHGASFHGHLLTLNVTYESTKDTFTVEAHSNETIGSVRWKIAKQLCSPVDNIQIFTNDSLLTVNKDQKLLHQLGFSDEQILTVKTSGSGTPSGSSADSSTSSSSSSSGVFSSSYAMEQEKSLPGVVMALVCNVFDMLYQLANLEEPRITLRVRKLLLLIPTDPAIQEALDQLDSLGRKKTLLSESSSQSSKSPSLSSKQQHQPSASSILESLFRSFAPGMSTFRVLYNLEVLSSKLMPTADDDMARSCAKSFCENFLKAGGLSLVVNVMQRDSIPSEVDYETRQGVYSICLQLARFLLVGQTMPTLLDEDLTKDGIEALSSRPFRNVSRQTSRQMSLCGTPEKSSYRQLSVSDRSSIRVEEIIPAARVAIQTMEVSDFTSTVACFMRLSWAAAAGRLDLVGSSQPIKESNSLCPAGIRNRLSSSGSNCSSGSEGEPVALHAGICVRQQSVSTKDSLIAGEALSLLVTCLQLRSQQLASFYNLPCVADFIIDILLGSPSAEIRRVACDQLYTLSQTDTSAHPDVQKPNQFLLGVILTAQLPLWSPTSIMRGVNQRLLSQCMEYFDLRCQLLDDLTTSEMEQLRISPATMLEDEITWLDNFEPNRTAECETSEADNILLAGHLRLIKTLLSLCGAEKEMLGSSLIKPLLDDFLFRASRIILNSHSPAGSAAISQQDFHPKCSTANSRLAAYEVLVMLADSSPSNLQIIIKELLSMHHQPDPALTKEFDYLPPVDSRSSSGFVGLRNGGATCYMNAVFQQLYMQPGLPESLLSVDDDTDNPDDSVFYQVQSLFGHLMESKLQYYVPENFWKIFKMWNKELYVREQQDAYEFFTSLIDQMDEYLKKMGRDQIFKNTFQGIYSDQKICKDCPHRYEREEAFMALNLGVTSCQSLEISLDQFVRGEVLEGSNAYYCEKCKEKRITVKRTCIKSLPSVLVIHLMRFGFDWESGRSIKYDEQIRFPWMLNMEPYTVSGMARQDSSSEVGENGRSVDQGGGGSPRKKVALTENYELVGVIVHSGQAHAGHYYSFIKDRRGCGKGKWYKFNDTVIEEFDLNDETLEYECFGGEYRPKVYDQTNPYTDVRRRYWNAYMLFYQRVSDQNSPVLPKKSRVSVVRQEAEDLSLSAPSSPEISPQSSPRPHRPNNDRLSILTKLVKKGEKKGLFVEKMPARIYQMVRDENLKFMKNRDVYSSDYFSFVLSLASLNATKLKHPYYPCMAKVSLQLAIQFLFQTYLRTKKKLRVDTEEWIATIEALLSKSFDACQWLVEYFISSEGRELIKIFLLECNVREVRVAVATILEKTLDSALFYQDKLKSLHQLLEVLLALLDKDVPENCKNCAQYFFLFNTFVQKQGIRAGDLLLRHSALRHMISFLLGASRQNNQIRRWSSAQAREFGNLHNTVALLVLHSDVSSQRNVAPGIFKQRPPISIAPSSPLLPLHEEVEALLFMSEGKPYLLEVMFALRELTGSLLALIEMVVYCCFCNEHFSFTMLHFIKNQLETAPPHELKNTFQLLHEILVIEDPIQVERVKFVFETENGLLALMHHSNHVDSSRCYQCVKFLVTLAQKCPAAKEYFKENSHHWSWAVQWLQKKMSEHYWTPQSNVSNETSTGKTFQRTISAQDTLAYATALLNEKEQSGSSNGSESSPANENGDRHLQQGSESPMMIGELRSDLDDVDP
Method in brief: as §1

USP25 = biological target: T2, USP25 (UniProt Q9UHP3)
T2 sequence (whole entry): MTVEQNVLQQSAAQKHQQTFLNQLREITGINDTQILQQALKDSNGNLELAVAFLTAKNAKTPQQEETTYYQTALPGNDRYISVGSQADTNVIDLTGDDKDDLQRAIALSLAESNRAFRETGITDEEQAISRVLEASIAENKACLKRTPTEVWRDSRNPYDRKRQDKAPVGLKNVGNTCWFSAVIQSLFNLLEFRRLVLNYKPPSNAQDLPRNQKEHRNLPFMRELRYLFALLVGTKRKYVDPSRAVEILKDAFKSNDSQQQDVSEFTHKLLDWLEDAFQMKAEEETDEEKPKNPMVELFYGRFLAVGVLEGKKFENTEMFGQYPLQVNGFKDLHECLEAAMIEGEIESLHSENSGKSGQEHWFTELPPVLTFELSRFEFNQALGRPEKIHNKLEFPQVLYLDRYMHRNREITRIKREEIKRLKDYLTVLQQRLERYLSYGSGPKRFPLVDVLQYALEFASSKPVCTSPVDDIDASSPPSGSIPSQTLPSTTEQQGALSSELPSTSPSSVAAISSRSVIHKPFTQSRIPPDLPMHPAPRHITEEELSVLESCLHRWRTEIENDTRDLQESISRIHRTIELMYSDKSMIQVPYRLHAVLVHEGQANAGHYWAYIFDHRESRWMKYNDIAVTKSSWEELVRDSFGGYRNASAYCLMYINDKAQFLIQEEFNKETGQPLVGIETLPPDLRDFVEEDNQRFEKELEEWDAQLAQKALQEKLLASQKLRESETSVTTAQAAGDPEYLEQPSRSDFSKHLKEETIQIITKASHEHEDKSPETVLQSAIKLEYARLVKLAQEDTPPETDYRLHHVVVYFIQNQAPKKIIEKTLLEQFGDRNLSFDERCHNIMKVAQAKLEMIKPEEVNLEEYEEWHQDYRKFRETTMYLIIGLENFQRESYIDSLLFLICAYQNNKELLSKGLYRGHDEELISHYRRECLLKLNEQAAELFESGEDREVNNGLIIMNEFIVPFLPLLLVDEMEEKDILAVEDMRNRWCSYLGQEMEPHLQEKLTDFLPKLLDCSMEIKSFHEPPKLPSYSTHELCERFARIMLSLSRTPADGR
Method in brief: as §1

USP28 = biological target: T3, USP28 (UniProt Q96RU2)
T3 sequence (whole entry): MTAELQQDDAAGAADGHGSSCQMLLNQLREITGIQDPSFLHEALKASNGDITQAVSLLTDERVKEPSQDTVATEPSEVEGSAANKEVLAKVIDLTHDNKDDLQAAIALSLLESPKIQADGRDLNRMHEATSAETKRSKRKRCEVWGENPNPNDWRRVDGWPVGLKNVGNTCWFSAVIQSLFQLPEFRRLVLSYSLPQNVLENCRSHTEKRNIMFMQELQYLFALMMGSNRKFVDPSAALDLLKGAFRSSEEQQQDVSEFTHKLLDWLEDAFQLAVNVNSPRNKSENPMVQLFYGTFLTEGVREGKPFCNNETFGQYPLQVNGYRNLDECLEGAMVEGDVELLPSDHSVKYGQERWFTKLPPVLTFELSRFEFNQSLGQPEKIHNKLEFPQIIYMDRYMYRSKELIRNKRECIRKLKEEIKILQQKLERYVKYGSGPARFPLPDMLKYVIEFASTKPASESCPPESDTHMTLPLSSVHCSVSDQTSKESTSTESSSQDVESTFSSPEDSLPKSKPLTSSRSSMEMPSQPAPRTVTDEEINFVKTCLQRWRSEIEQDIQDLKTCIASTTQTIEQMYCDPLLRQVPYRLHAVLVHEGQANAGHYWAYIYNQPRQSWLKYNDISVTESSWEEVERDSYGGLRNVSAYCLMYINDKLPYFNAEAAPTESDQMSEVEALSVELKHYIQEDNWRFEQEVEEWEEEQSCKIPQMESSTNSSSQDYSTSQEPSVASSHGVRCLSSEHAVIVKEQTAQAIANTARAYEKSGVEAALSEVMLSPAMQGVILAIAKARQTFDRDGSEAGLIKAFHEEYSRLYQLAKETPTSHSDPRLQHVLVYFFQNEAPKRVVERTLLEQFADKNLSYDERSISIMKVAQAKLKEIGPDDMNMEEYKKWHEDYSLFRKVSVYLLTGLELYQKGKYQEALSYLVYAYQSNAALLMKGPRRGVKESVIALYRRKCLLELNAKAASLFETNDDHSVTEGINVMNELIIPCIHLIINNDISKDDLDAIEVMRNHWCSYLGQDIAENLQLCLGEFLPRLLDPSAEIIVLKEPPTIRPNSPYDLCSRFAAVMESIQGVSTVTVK
Method in brief: as §1

Measured: log2 ratio of Biotin-Ahx-Ub-VS probe labelling

Sequence of USP16 (Q9Y5T5 whole entry, looked up, the tested form may be a part): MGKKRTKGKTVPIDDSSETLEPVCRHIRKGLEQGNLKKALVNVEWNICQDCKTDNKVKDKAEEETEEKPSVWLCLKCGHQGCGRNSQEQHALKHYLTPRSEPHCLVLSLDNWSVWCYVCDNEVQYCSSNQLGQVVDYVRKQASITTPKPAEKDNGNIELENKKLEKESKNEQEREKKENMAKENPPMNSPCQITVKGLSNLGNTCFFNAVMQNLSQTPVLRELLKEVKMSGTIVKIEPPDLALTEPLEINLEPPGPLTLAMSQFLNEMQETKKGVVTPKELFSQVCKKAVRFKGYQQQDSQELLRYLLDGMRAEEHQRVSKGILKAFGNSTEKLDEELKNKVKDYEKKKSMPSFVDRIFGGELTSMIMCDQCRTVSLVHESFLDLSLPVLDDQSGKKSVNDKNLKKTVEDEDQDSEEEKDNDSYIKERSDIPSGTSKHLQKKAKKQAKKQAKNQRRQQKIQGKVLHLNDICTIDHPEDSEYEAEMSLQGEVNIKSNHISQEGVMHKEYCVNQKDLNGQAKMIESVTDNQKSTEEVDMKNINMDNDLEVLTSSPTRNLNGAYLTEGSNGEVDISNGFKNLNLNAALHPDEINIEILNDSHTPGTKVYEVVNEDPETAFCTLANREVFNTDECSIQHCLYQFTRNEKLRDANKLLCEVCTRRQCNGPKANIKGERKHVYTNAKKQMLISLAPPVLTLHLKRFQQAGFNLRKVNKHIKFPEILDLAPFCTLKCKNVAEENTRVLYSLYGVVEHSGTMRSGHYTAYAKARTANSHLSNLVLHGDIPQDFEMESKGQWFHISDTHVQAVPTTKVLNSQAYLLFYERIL

Cc1ccc(N(C(=O)CCl)C2C=CS(=O)(=O)C2)cc1 (stereo not given)
inactive: USP16 0.19 | USP19 0.0392 | USP24 -0.681 | USP25 0.0868 | USP28 -0.13

Reference: the supplement of paper PMC11732987, “Enantioselective OTUD7B fragment discovery through chemoproteomics screening and high-throughput optimisation” (Communications Chemistry, 2025)
